# According to the supplement of paper PMC7530171:
# ± gives the standard deviation.
# Test system: THP-1 macrophages infected with Mycobacterium tuberculosis H37Rv
# Experiment: intracellular M.tb growth inhibition relative to DMSO (0) and 4 uM bedaquiline (100); higher = stronger inhibition of intracellular bacterial growth
# Conditions: 10 µM; 4 days
# Description: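 OICR kinase inhibitor library screened in duplicate at 10 uM against THP-1 macrophages (PMA-differentiated) infected with M. tuberculosis H37Rv-pTEC27 (tdTomato RFP), 4 days at 37 C. Rows with complete host cell loss (placeholder inhibition 0, cell loss 100) were removed.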
row,Compound,intracellular M.tb growth inhibition [%]
1,NC(=S)N/N=C/c1coc2ccccc2c1=O.[Cl][Cu][Cl],4.45 ± 6.8
2,C/C(O)=C(\C#N)C(=O)Nc1cc(Br)ccc1Br,-33.5 ± 11
3,O=C1NC(=O)c2c1c1c3ccccc3[nH]c1c1[nH]c3ccccc3c21 [Arcyriaflavin A],-61.8 ± 87
4,COC[C@H]1OC(=O)c2coc3c2[C@@]1(C)C1=C(C3=O)[C@@H]2CCC(=O)[C@@]2(C)C[C@H]1OC(C)=O [Wortmannin],-159 ± 64
5,COc1ccc2c(c1)/C(=C/c1cnc[nH]1)C(=O)N2,-99.5 ± 38
6,Cn1cc(C2=C(c3cn(C4CCN(Cc5ccccn5)CC4)c4ccccc34)C(=O)NC2=O)c2ccccc21 [Enzastaurin],-5.94 ± 8.4
7,N#C/C(=C\c1ccc(O)c(O)c1)C(N)=S,-46 ± 15
8,CC(=O)c1c(O)c(C)c(O)c(Cc2c(O)c3c(c(C(=O)/C=C/c4ccccc4)c2O)OC(C)(C)C=C3)c1O [Rottlerin],-0.827 ± 1.2
9,Cc1ccccc1-n1c(Cn2cnc3c(N)ncnc32)nc2cccc(C)c2c1=O,-13.6 ± 20
